Neddyl block: inhibitors of human cullin neddylation. P61081+Q13564. TR-FRET cullin neddylation, biochemical. calls only at 25 µM. 360,000 tested, 0.58% active; in the data active = inhibition above about 36%
Target sequence (P61081 whole entry, looked up): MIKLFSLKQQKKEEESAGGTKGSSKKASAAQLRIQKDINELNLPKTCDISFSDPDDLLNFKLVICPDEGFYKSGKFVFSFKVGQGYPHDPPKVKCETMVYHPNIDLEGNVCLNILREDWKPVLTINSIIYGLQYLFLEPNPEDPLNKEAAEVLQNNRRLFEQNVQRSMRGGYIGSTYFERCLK
Target sequence (Q13564 whole entry, looked up): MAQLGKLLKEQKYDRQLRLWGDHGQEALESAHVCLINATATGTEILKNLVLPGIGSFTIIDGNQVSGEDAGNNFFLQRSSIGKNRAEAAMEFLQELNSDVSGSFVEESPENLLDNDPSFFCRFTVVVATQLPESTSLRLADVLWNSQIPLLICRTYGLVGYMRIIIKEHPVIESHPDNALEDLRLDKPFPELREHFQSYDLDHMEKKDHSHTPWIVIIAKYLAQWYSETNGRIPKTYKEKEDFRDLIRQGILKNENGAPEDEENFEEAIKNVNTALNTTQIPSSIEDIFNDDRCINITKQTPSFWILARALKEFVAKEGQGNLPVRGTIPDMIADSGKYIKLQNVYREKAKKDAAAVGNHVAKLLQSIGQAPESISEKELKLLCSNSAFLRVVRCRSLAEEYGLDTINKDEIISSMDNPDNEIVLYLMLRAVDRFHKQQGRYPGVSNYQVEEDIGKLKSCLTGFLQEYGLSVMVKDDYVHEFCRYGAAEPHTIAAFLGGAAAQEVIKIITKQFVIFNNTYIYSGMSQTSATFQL
PKA-R1A activ: PKA-R1A complex activation; P00514+P68181; PKA-R1A dissociation, Cy5-IP20 fluorescence polarization; scaled: DMSO 0%, 113 µM cGMP 100%; activation, % at 11.4 µM; 340,000 tested, 0.083% active; AID 504707;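 active = percent activation above the mean of all tested compounds plus 3 SD, cut at about 19% in these data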;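 note: higher means more PKAc released from R1A so a rise in polarization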
PolyA inhibitor: yeast polyadenylation inhibition. 300,000 tested, 0.02% active. S. cerevisiae SKY197-pL101 polyadenylation reporter, beta-gal luminescence; efflux-impaired pdr1/pdr3 knockout yeast; score 100 = 6 SD above DMSO. activity score, % at 12 µM;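 active = lowest replicate activity score at least 50, where 100 means six control SD above control mean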;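 note: yeast exposed to compound for 9 h at 30 °C; higher score means more reporter readthrough which indicates perturbed polyadenylation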
PKA-R2B activ: activates the human PKA-R2B holoenzyme complex; P22694+P31323; PKA-R2B holoenzyme dissociation, Cy5-IP20 fluorescence polarization; R2B truncated from residue 108, S112A mutant; 0% DMSO only, 100% 113 µM cGMP; activation, % at 11.4 µM; 340,000 tested, 0.079% active;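 active = activation above a cutoff set at the mean over all compounds plus 3 SD, cut at about 18% in these data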;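 note: higher means more holoenzyme dissociation and a rise in polarization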
Neddyl inh conf: confirmation of human cullin neddylation inhibitors; shares compounds with Neddyl block; TR-FRET cullin neddylation biochemical assay; calls only at 25 µM; 1,800 tested, 13% active; AID 652217; in the data active = inhibition above about 40%;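 note: neddylation substrate is the cullin 1 ring ligase complex with SKP2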
* marks the source's active call; other numbers are inactive results. In the library only some 0.72% were active in any assay of this set; here they are far more common.

What do the screens show for `O=C(CC1CC2CCC1C2)NCCc1ccc(Cl)cc1` (stereo not given)?
Neddyl block: inactive; PKA-R1A activ: -5; PolyA inhibitor: 22; PKA-R2B activ: -3

How did O=C1CCC(C(=O)N2CCCC(C(=O)c3ccc4c5c(cccc35)CC4)C2)=NN1 (stereo not given) do in these assays?
Neddyl block: active; PKA-R1A activ: -16; PolyA inhibitor: -2; PKA-R2B activ: -1; Neddyl inh conf: active

Results for O=C(COC(=O)/C=C/c1ccccc1)NCC1CCCO1 (stereo not given) ?
Neddyl block: inactive; PKA-R1A activ: -5; PolyA inhibitor: 1; PKA-R2B activ: 0

What do the screens show for `CC(Oc1ccccc1F)c1ccnc2nc(/N=C/N(C)C)nn12` (stereo not given)?
Neddyl block: active; PKA-R1A activ: -1; PolyA inhibitor: -20; PKA-R2B activ: 3; Neddyl inh conf: inactive

Results for COC(=O)c1ccccc1NC(=O)NCc1cccnc1 ?
Neddyl block: inactive; PKA-R1A activ: -5; PolyA inhibitor: 6; PKA-R2B activ: 0

Results for CC(C)(C)NC(=O)C(c1ccccc1)n1c(=O)c(-c2ccccc2)nc2ccccc21 (stereo not given) ?
Neddyl block: active; Neddyl inh conf: inactive

How did O=C(NN1C(=O)c2ccc3c4c(ccc(c24)C1=O)CC3)c1ccc(Br)cc1 do in these assays?
Neddyl block: active; PKA-R1A activ: -9; PolyA inhibitor: -32; PKA-R2B activ: -9; Neddyl inh conf: inactive

What do the screens show for `O=C(CCOc1ccc(F)cc1)Nc1nccs1`?
Neddyl block: inactive; PKA-R1A activ: -4; PolyA inhibitor: 10; PKA-R2B activ: 8

Results for CCN(CC)CCN(Cc1cc2cc3c(cc2[nH]c1=O)OCCO3)C(=S)NCCCOC ?
Neddyl block: active; PKA-R1A activ: 5; PolyA inhibitor: -13; PKA-R2B activ: -4

Results for CCn1c(=O)c(-c2ccccc2)c(O)c2ccccc21 ?
Neddyl block: active; PKA-R1A activ: 9; PolyA inhibitor: -7; PKA-R2B activ: -5; Neddyl inh conf: active

Results for Cc1ccnc(N2C(=O)c3cccc4c([N+](=O)[O-])ccc(c34)C2=O)c1 ?
Neddyl block: active; PKA-R1A activ: 5; PolyA inhibitor: -52; PKA-R2B activ: 3

Results for COc1ccc(-n2cc(CNCc3cccnc3)c(-c3cccc(F)c3)n2)cc1 ?
Neddyl block: active; PKA-R1A activ: 0; PolyA inhibitor: 14; PKA-R2B activ: -10; Neddyl inh conf: active

What do the screens show for `COc1ccc(-c2csc(NC(=O)c3cc(-c4cccs4)nc4ccccc34)n2)c(OC)c1`?
Neddyl block: active; PKA-R1A activ: -9; PolyA inhibitor: 2; PKA-R2B activ: -7; Neddyl inh conf: inactive

How did CCCN(CC(=O)Nc1ccccc1C)C(=O)c1ccc(-c2ccc(C(C)=O)cc2)o1 do in these assays?
Neddyl block: active; PKA-R1A activ: -3; PolyA inhibitor: -5; PKA-R2B activ: -13

What do the screens show for `CC(=O)Nc1ccc(S(=O)(=O)N2C(=O)c3cccc4cccc2c34)cc1`?
PolyA inhibitor: -11

Results for O=C(CN1CCN(C(c2ccccc2)c2ccccc2)CC1)N1CCOCC1 ?
Neddyl block: inactive; PKA-R1A activ: -3; PolyA inhibitor: -7; PKA-R2B activ: 3

Results for Cc1ccc(Nc2ccc(C(=O)NCCc3ccccc3)cn2)cc1 ?
Neddyl block: active; PKA-R1A activ: 3; PolyA inhibitor: 2; PKA-R2B activ: -2; Neddyl inh conf: inactive

How did CCNC(=O)/C(C#N)=C/c1c(N2CCN(c3ccccc3)CC2)nc2ccccn2c1=O do in these assays?
Neddyl block: active; PKA-R1A activ: -4; PolyA inhibitor: -7; PKA-R2B activ: 0; Neddyl inh conf: active

What do the screens show for `COc1ccccc1Nc1nnc(SCc2nnc(-c3cc(OC)c(OC)c(OC)c3)o2)s1`?
Neddyl block: inactive; PKA-R1A activ: -1; PolyA inhibitor: 14; PKA-R2B activ: 5

What do the screens show for `Cc1ccc(-c2nn3c(C)nnc3s2)cc1NC(=O)CSc1ccc(Cl)cc1`?
Neddyl block: inactive; PKA-R1A activ: 9; PolyA inhibitor: 88*; PKA-R2B activ: -10

Results for Cc1c(C(=O)N/N=C/c2ccc(O)c(Br)c2)sc(N)c1C#N ?
Neddyl block: active; PKA-R1A activ: -3; PKA-R2B activ: -9

What do the screens show for `Cc1ccc(/C=N/NC(=S)NCCc2ccccc2)s1`?
Neddyl block: active; PKA-R1A activ: 2; PolyA inhibitor: -22; PKA-R2B activ: -1

What do the screens show for `Cc1nn(-c2ccccc2)c2nc(Cl)c(C(=O)O)cc12`?
PKA-R1A activ: 8; PolyA inhibitor: 18; PKA-R2B activ: 5

Results for Oc1ccc(Br)cc1C=Nc1ccc2c3c(cccc13)CC2 ?
Neddyl block: active; PKA-R1A activ: 1; PolyA inhibitor: -13; PKA-R2B activ: 0

What do the screens show for `Cc1ccc(-c2[nH]c3ccccc3c2SCCN)cc1`?
Neddyl block: active; PKA-R1A activ: 2; PolyA inhibitor: -5; PKA-R2B activ: 8; Neddyl inh conf: inactive

How did CCCn1c(=O)[nH]c(=O)c2c1nc(-c1ccc(OC(F)F)c(OC)c1)n2CCOC do in these assays?
Neddyl block: active; PKA-R1A activ: 3; PolyA inhibitor: 1; PKA-R2B activ: 1; Neddyl inh conf: inactive

How did O=C(COc1ccccc1F)NCCc1ccc2c(c1)OCCO2 do in these assays?
Neddyl block: inactive; PKA-R1A activ: -4; PKA-R2B activ: 2

Results for CCN(C(=O)C(C)Sc1ccc(S(=O)(=O)N2CCOCC2)cn1)c1ccccc1 (stereo not given) ?
Neddyl block: inactive; PKA-R1A activ: -2; PKA-R2B activ: 2

How did O=C(Nc1ccccc1)c1cccc(C(=O)Nc2ccccc2)n1 do in these assays?
Neddyl block: active; PKA-R1A activ: -2; PolyA inhibitor: -8; PKA-R2B activ: 3; Neddyl inh conf: inactive

What do the screens show for `COC(=O)Cc1c(C)nc2nc(-c3ccc(OC)cc3)[nH]n2c1=O`?
PKA-R1A activ: 6; PolyA inhibitor: 13; PKA-R2B activ: 1

How did Cc1cc(C)n(-c2nc3ccccc3s2)n1 do in these assays?
Neddyl block: inactive; PKA-R1A activ: 2; PolyA inhibitor: -6; PKA-R2B activ: -11

What do the screens show for `Cc1ccc(-c2c(C(=O)N/N=C/c3cccc(Cl)c3)nnn2-c2nonc2N)cc1`?
Neddyl block: inactive; PKA-R1A activ: -12; PolyA inhibitor: -9; PKA-R2B activ: -4

Compound activity as filed in PubChem.
